Among the data in PubChem BioAssay (Tox21) are Potency values, retold here.

SMILES strings stand for the structures. Several values for one entry are separate records, joined by “and”; a condition that tells them apart may be missing. Equal values may be shown once. Results filed as inconclusive are left out. Entries that show only a call come without a potency. Activity calls are given as the source filed them. Calls come from the whole dose curve; as a rule, active = well fitted cell-killing curve with a large enough effect in the repeat runs; inconclusive = weak or mixed curves, or effect the other way; inactive = flat fitted curve, though single readings scatter.
Potency is the fitted concentration of half-maximal effect.

The experiment can be described thus: qHTS assay to identify small molecule antagonists of the androgen receptor (AR) signaling pathway using the MDA cell line - cell viability counter screen (AID 743041; note: nearly all actives have a fitted effect of over 45% in size). The settings on record: MDA-kb2 viability, CellTiter-Fluor, 16 h, cells co-treated with R1881 androgen agonist; series mostly up to 70.3 µM. From the text: National Center for Advancing Translational Sciences [NCATS]
NIH Chemical Genomics Center [NCGC]
U.S. Environmental Protection Agency [EPA]
National Institutes of Environmental Health Sciences [NIEHS]
National Toxicology Program [NTP]
U.S. Food and Drug Administration [FDA]
Androgen receptor (AR), a nuclear hormone receptor, plays a critical role in AR-dependent prostate cancer and other androgen related diseases. Endocrine disrupting chemicals (EDCs) and their interactions with steroid hormone receptors like AR may cause disruption of normal endocrine function as well as interfere with metabolic homeostasis, reproduction, developmental and behavioral functions. To identify the compounds that inhibit AR signaling, MDA-kb2 AR-luc cell line (from ATCC, deposited by Wilson et al.) was used to screen the Tox21 10K compound library. MDA-kb2 AR-luc cell line is human breast carcinoma cell line that was stably transfected with a luciferase reporter gene under control of the MMTV promoter containing response elements for both androgen receptor (AR) and glucocorticoid receptor (GR). The cytotoxicity of the Tox21 compound library against the MDA-kb2 AR-luc cell line was tested in parallel by measuring the cell viability using CellTiter-Fluor assay (Promega, Madison, WI) in the same wells.
Tox21 Assay Protocol Summary:
MDA-kb2 AR-luc cells were dispensed at 3,000 cells/4 uL/well of culture medium into white wall/solid-bottom 1536-well plates using a Multidrop Combi (ThermoFisher Scientific, Waltham, MA) dispenser. After the assay plates were incubated at a 37C and 0% CO2 for 5 hr, 23 nL of compounds dissolved in DMSO, positive controls or DMSO only was transferred to the assay plate by a Pintool station (Kalypsys, San Diego, CA), followed by addition of 1 uL of agonist (R1881) in culture medium using a Bioraptr Flying Reagent Dispenser (FRD) workstation (Beckman Coulter, Indianapolis, IN, USA). The plates were incubated at a 37C and 0% CO2 for 16 h. After 15.5 h incubation, 1uL of CellTiter-Fluor reagent (Promega) was added using a Bioraptr FRD to each plate for measuring cytotoxicity. The fluorescence intensity was quantified on a ViewLux plate reader (PerkinElmer, Shelton, CT) following 30 min incubation at 37C and 0% CO2.
(Quantitative high-throughput screening tests each substance at several concentrations.)
As for `COc1cccc2c1C(=O)c1c(O)c3c(c(O)c1C2=O)C[C@@](O)(C(=O)CO)C[C@@H]3O[C@H]1C[C@H](N)[C@H](O)[C@H](C)O1`, the Potency entry is “inactive”.

Turning to `CCCCCCCCCC(=O)OC`, the Potency result was “inactive”.

Regarding `Cc1ccc(C(=O)c2cc(O)c(O)c([N+](=O)[O-])c2)cc1`, the Potency result was “inactive”.

For the compound `S=C(NC1CCCCC1)NC1CCCCC1`, the Potency result is “inactive”.

As for `CC(=O)Oc1ccccc1C(=O)Nc1ncc([N+](=O)[O-])s1`, the Potency result was “inactive”.

On to `NC=O`, for which the Potency entry is “inactive”.

In the case of `O=C(/C=C/C=C/c1ccc2c(c1)OCO2)N1CCCCC1`, the Potency entry is “inactive”.

In the case of `COC(=O)C1=C(C)NC(C)=C(C(=O)OCCN(C)Cc2ccccc2)C1c1cccc([N+](=O)[O-])c1` (stereo not given), the Potency entry was “inactive”.

On to `NNc1ccc(C(=O)O)cc1`, for which the Potency entry is “inactive”.

In the case of `CC(C)Oc1ccc2c(=O)c(-c3ccccc3)coc2c1`, the Potency entry was “inactive”.

As to `CC(C)=CCCC(C)CCO` (stereo not given), the Potency result was “inactive”.

With `CCCCOCCOCCO`, the Potency result was “inactive”.

For the compound `CCC(C)(O)CCCC(C)C` (stereo not given), the Potency result was “inactive”.

Consider `CCOCCOCCO`, for which the Potency entry is “inactive”.

In the case of `Nc1ccccc1N`, the Potency entry is “inactive”.

As to `CC(=O)CC/C=C(\C)CCC=C(C)C`, the Potency result is “inactive”.

In the case of `CC(=O)C1(C)CC2=C(CCCC2(C)C)CC1C` (stereo not given), the Potency entry is “inactive”.

Consider `COc1c(Cl)c(Cl)c(Cl)c(Cl)c1Cl`, for which the Potency entry was “inactive”.

With `COC(C)COC(C)COC(C)CO` (stereo not given), the Potency entry was “inactive”.

As for `C[Si](C)(C)O[Si](C)(C)C`, the Potency result was “inactive”.

With `OC[C@H]1O[C@@H]2O[C@H]3[C@H](O)[C@@H](O)[C@@H](O[C@H]4[C@H](O)[C@@H](O)[C@@H](O[C@H]5[C@H](O)[C@@H](O)[C@@H](O[C@H]6[C@H](O)[C@@H](O)[C@@H](O[C@H]7[C@H](O)[C@@H](O)[C@@H](O[C@H]8[C@H](O)[C@@H](O)[C@@H](O[C@H]1[C@H](O)[C@H]2O)O[C@@H]8CO)O[C@@H]7CO)O[C@@H]6CO)O[C@@H]5CO)O[C@@H]4CO)O[C@@H]3CO`, the Potency entry was “inactive”.

`CCCCC(CC)COC(=O)c1ccc(N(C)C)cc1` (stereo not given): the Potency entry is “inactive”.

On to `Cc1c(C(N)=O)cc([N+](=O)[O-])cc1[N+](=O)[O-]`, for which the Potency entry is “inactive”.

For `CCCCCCCCCCCO`, the Potency result is “inactive”.

As to `O=c1oc(=O)c2cc3c(=O)oc(=O)c3cc12`, the Potency result is “inactive”.

On to `COc1ccccc1/C=C/C=O`, for which the Potency result was “inactive”.

With `CC(C)OB(OC(C)C)OC(C)C`, the Potency result is “inactive”.

As to `CN(C)c1nc(N(C)C)nc(N(C)C)n1`, the Potency result is “inactive”.

`O=C(O)c1ccccc1Nc1cccc(C(F)(F)F)c1`: the Potency entry was “inactive”.

`c1ccc2c(c1)Oc1ccccc1S2`: the Potency result was “inactive”.

With `O=C(c1ccccc1)c1ccc(O)cc1O`, the Potency entry is “inactive”.

As for `c1cc(-c2ccncc2)ccn1`, the Potency entry was “inactive”.

In the case of `C=CC(C)(CCC=C(C)C)OC(C)=O` (stereo not given), the Potency entry is “inactive”.

Regarding `CN(C)C(=N)N=C(N)N`, the Potency result is “inactive”.

As for `O=C(Nc1ccc(Cl)cc1)Nc1ccc(Cl)c(Cl)c1`, the Potency was 24.3 µM (active).

As for `O=C(c1ccc(OCCN2CCCCC2)cc1)c1c(-c2ccc(O)cc2)sc2cc(O)ccc12`, the Potency is 68.7 µM (active) and 61.1 µM (active).

As to `O=C(COc1ccc(Cl)cc1)N1CCN(Cc2ccc3c(c2)OCO3)CC1`, the Potency entry is “inactive”.

As for `Oc1ccc(O)cc1`, the Potency result is “inactive”.

Take `CCCCOCCOCCOCCO`: the Potency result is “inactive”.

Turning to `CCCC(=O)O`, the Potency result is “inactive”.
